About 83,000 compounds went through this panel and 20% of them were active in at least one assay; those are over-represented in the sample as a whole.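 Each cell line was grown in a 96-well plate and treated with one concentration of compound for 48 hours. Values below 10 were considered active.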 A number with no mark means an inactive call. Active and inactive are the calls of the source.
These compounds were tested on HL-60(TB) leukemia (assay: NCI-60 one-dose screen, 48 h (100 = growth as untreated, 0 = no growth, -100 = all killed)). Conditions: 10 µM unless noted.

Row | Compound | growth
1 | N#Cc1ccc(O)c(C2=NCC(c3ccccc3)O2)c1 (stereo not given) | 14.5%
2 | COc1ccccc1N(C(C)=O)C1=C(Cl)C(=O)c2ccccc2C1=O | -27.5% (active)
3 | CN[C@@H]1C[C@H]2O[C@@](C)([C@@H]1OC)n1c3ccccc3c3c4c(c5c6ccccc6n2c5c31)C(=O)N[C@H]4O | -40.8% (active)
4 | O=C(CCCCCn1c2ccccc2c2c3c(c4c5ccccc5[nH]c4c21)C(=O)N(O)C3=O)N1CCOCC1 | 44.6%
5 | OC(COc1ccccc1)CN1CCN(c2ccc(Cl)cc2)CC1 (stereo not given) | 83.3%
6 | COc1ccc(/C=C(/C(=O)N2CCCCC2)c2cc(OC)c(OC)c(OC)c2)cc1 | -17.5% (active)
7 | COc1ccccc1Nc1nnc(COc2ccc(CNC(=O)CCCC/C=C/C(C)C)cc2OC)o1 | 81.1%
8 | O=C(O)c1ccccc1Nc1cccc(S(F)(F)(F)(F)F)c1 | 96.9%
9 | COc1ccc(-c2cc(-c3cccnc3)nc3sc4c(Cl)nnnc4c23)cc1OC | 85.4%
10 | CC12O[C@H](C[C@@H](OC(=O)CCC(=O)O)[C@H]1O)n1c3ccccc3c3c4c(c5c6ccccc6n2c5c31)C(=O)NC4=O | 66.7%
11 | COc1ccc(-c2cc(-c3cc(OC)c(OC)c(OC)c3)c(C#N)c(=O)n2CCCCC(=O)O)cc1 | 103%
12 | C=C1C(=O)C2CCC1C2 (stereo not given) | 95.9%
13 | CCCCOc1nc2ccc(Cl)cc2cc1/C=C/C(=O)/C=C/c1ccc(OC)cc1 | 89.5%
14 | CC1=CC(C)=Nc2ccc(Cl)cc2N1 | 101%
15 | N#C/C(=C\c1ccc(-c2ccc(Cl)c(Cl)c2)o1)c1nc(-c2ccco2)cs1 | 103%
16 | CCCCC1CCc2cccc3c(SCC(=O)N(C)c4ccc(Cl)cc4)cc[n+]1c23 (stereo not given) | 91.4%
17 | Cn1cc(-c2ccc(F)c(C(F)(F)F)c2)nc1C1CCN(c2ncnc3[nH]ncc23)CC1 | 84.7%
18 | Nn1c(CN2CCN(c3cc4c(cc3F)c(=O)c(C(=O)O)cn4C3CC3)CC2)n[nH]c1=S | 101%
19 | Cc1ccc(S(=O)(=O)N2CCC(=O)c3ccccc32)cc1 | 60.3%
20 | O=C(c1ccccc1)c1ccc(C2CCCCC2)cc1 | 101%

Row | Compound | growth
21 | CN(Cc1cccc(C(F)(F)F)c1)C(=O)[C@@H](CC(=O)N1CCC(N2CCCCC2)CC1)N1C(=O)[C@@H](N2C(=O)OC[C@@H]2c2ccccc2)[C@H]1/C=C/c1ccccc1 | 70.1%
22 | O=Cc1c[nH]c2ccc(-c3csc4ccccc34)cc12 | 3.68% (active)
23 | CC(/C=N/NC(=O)c1cc(-c2ccco2)[nH]n1)=C\c1ccccc1 | 99%
24 | COc1ccc(S(=O)(=O)N(C(C)=O)c2ccccc2/C=C/c2cc[n+]([O-])cc2)cc1 | -27.6% (active)
25 | COc1ccc2nc(/C=C/c3ccc(N(C)C)cc3)sc2c1 | 51.1%
26 | O=C(CCl)Nc1ccc2c(Nc3cc(O)ccc3Cl)ncnc2c1 | -53.2% (active)
27 | CC(C)[C@H](CO)Nc1nc(Nc2ccc(C(=O)NCCNS(=O)(=O)c3cccc4c(N(C)C)cccc34)c(Cl)c2)c2ncn(C(C)C)c2n1 | -36.7% (active)
28 | CC1(O)COCCCCOc2c(CN)cccc2NC(=O)c2nc(cnc2N)-c2ccc(cc2)S(=O)(=O)C(C)(C)C1 (stereo not given) | -54.7% (active)
29 | Cc1ccc(-c2nc(N3CCN(CC(=O)Nc4ccc(Cl)cc4)CC3)c3ccccc3n2)cc1 | 99.8%
30 | CN1Cn2c(ccc2C(F)(F)F)C(=O)CS1(=O)=O | 108%
31 | CC1=C(NCCN2CCCC2)C(=O)c2c(OCc3ccc(F)c(Cl)c3)cccc2C1=O | 98.1%
32 | O=[N+]([O-])c1cccc(-c2nc3sccn3c2-c2ccnc(NCCNS(=O)(=O)c3ccc(C(F)(F)F)cc3)n2)c1 | 16%
33 | CNC(=O)c1cc(Oc2cccc3nc(Nc4ccc(Cl)c(F)c4)ccc23)ccn1 | 95%
34 | O=C1C2=C(CCN(Cc3ccccc3)C2)N2CCN=C2N1Cc1ccc(C(F)(F)F)cc1 | 20.4%
35 | O=C(/C=C/c1nnc2n(Cc3ccccc3)c(=O)c3c4c(sc3n12)CCCC4)c1ccccc1 | 43.5%
36 | O=C1/C=C/[C@@H](O)[C@@H]2C[C@@H](O)C[C@H]2/C=C/CCC[C@H](C(F)(F)F)O1 | -32.7% (active)
37 | O=C(CSc1nc2c(n1Nc1ccccc1)-c1ccccc1SC2)Nc1nc(-c2ccc(Cl)cc2)cs1 | 104%
38 | COc1ccccc1Cn1cc2c(c1)-c1oncc1CC2 | 1.41% (active)
39 | CN(C)C/C=C/C(=O)Nc1cc2c(Nc3cccc(Cl)c3F)ncnc2cc1OCCOC(F)F | 43.2%
40 | CCCCC/C=N/Nc1nc(C)cc(=O)[nH]1 | 108%
